High-throughput results: PubChem BioAssay, several laboratories
The list is not random: actives were taken first. Their share in the collection is about 1.4%.
3CLpro inhibitor: SARS-CoV 3CLpro protease inhibition | P0C6X7 | recombinant SARS-CoV 3CLpro, quenched FRET peptide cleavage | inhibition, % at 6 µM | actives 0.14% (n = 290,000) | AID 1706; in the data active = inhibition above about 12%
MazEF act: MazEF (E. coli) toxin RNase activation. P0AE70. actives 0.32% (n = 350,000). activation, % at 20 µM. FAM/BHQ RNA-DNA oligo cleavage fluorescence, 5 h; in the data active = activation above about 50%
Target sequence (P0AE70 whole entry, looked up): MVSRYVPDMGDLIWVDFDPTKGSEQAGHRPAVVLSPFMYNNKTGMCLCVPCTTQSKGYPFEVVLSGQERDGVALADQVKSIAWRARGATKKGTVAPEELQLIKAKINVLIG
BJeLR lethal: BJeLR cell viability loss | BJeLR (HRASV12) viability, CellTiter-Glo ATP luminescence, 48 h | inhibition, % (test concentration not listed) | actives 0.17% (n = 300,000); in the data active = inhibition above about 50%
CCHFV vOTU inh: blocks the CCHF virus ovarian tumor domain protease; CCHFV vOTU protease, Pep-AMC fluorescence; inhibition, % at 11.5 µM; actives 0.55% (n = 370,000); AID 651958; in the data active = inhibition above about 30%; note: 0% = vehicle wells with enzyme and 100% = no enzyme wells
VHR inh abs: DUSP3 (human) phosphatase inhibition; P51452; recombinant VHR phosphatase, pNPP absorbance; inhibition, % at 13.3 µM; actives 0.52% (n = 290,000); in the data active = inhibition above about 50%
Target sequence (P51452 whole entry, looked up): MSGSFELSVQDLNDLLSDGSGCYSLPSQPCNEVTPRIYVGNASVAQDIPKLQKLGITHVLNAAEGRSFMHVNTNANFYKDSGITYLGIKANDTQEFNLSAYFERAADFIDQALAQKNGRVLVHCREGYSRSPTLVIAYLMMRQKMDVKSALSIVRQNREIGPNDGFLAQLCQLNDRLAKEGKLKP
An asterisk follows results filed as active; · = no result shown; + = active, no number.

SMILES | 3CLpro inhibitor | MazEF act | BJeLR lethal | CCHFV vOTU inh | VHR inh abs
COc1cc(/C=C2\SC(=O)NC2=O)ccc1Oc1ccc([N+](=O)[O-])cc1[N+](=O)[O-] | 5 | -12 | 0 | 6 | -6
Cc1ccc2nc3c(cc(C(=O)NC4CCCC4)c(=N)n3C3CCCCC3)c(=O)n2c1 | 2 | 12 | -1 | -75 | 58*
COCCCNC(=O)C[C@H]1C[C@@]2(C(=O)OC)C(=C[C@H](C(C)C)O[C@@H]2C2CC2)N(Cc2ccco2)C1=O | · | · | · | -3 | ·
CN(C)Cc1c(C(=O)N/N=C/c2cccc(OCc3ccc(F)cc3)c2)nnn1-c1nonc1N | -1 | 99* | -3 | 1 | 21
CN1Cc2cc(C(=O)c3cc(Cl)cc(CSc4ncccn4)c3O)cnc2NC1=O | -1 | · | 25 | · | 56*
OC(c1ccc(OCc2ccccc2)cc1)c1nnc(-c2ccccc2)o1 (stereo not drawn) | 2 | 96* | 0 | -2 | 0
O=C(Cn1c(SCC(=O)N2CCCc3ccccc32)nc2ccccc21)N1CCCC1 | -6 | 4 | 3 | · | 53*
c1ccc(-c2ccncc2)cc1 | · | 6 | · | -6 | ·
COCc1cc(N2CCN(C(=O)OC(C)(C)C)C[C@@H]2C)ccc1N1C[C@@H](C)O[C@@H](C)C1 | · | · | · | 27 | ·
O=C(COc1ccccc1)N=C1SC2CS(=O)(=O)CC2N1c1ccc(F)cc1 (stereo not drawn) | -10 | 1 | 0 | -5 | 54*
CCN(CC)Cc1c(O)ccc2c1O/C(=C\C=C\c1ccccc1)C2=O | 4 | -451 | 93* | -4 | 12
COC(=O)C1CN(C2CCCC2)CCS(=O)(=O)N1Cc1cn(Cc2ccc(C)cc2)nn1 (stereo not drawn) | · | · | · | -5 | ·
COc1ccc(F)cc1CN1CCN(C(=O)CCC(=O)Nc2nnc(CC(C)C)s2)CC1 | -6 | -1 | 62* | 14 | -3
C(=N\n1c2ccccc2c2ccccc21)/c1ccccc1 | -2 | -14 | 2 | 8 | 8
CCOc1ccc(CNC(=O)CCCn2ccc3cc(S(=O)(=O)N4CCCC4)ccc32)cc1 | 3 | 2 | 6 | 25 | 4
CCCCCNC(=O)C(c1cccc2ccccc12)n1c(=O)c(-c2ccco2)nc2ccccc21 (stereo not drawn) | · | · | · | 19 | ·
O=Nc1c(-c2c(O)[nH]c3cc(Br)ccc23)[nH]c2ccccc12 | 1 | 55* | -4 | 9 | 10
COc1ccc(OC)c(N(CC(=O)NC2CC3CCC2C3)S(=O)(=O)c2ccccc2)c1 (stereo not drawn) | 0 | 0 | -6 | 11 | 59*
COc1ccc(S(=O)(=O)N(C)CC(=O)N2CCN(C)CC2)cc1Cl | 2 | -2 | 5 | 3 | 53*
COc1ccnc2c1c(=O)n(Cc1ccccc1Cl)c(=O)n2C | 2 | 9 | -10 | -2 | 25
Cc1cc(-c2cc(NC(=O)Cc3c[nH]c4ccccc34)ccc2Nc2cccnc2)ccc1F | · | · | · | 10 | ·
CC1CCCC(C)N1CCCNC(=O)c1ccc2c(c1)NC(=O)c1ccccc1S2 (stereo not drawn) | -3 | 4 | -1 | 18 | 58*
CCCNC(=O)c1cc(Cl)c(NC(=O)C2=C(C)OCCS2)cc1OC | -7 | 4 | -2 | 16 | 57*
COc1cc2c(C#N)c(N3CCc4ccccc4C3)nc(N)c2c(N)n1 | -14 | 62* | 2 | -11 | 21
Nc1c(C(=O)C2CC2)sc2nc(-c3ccccc3)cc(C(F)(F)F)c12 | 4 | + | -4 | 7 | -29
SMILES | 3CLpro inhibitor | MazEF act | BJeLR lethal | CCHFV vOTU inh | VHR inh abs
Cc1ccc(C=Nc2ccccc2C(N)=O)o1 | 2 | -8 | 3 | 11 | 17
COc1ccc(CCNc2cc(C)[nH]c(=O)c2)cc1OC | 3 | 2 | 16 | -18 | 60*
COc1ccc(S(=O)(=O)N2CCCCCC2)c2ccccc12 | · | · | · | 1 | ·
c1cc2ccn(CC3CC3)c2cc1-c1ccc2ccn(CC3CC3)c2c1 | · | · | · | 0 | ·
O=C(N/N=C/c1ccc(F)cc1)c1ccc(OCc2ccccc2)cc1 | 7 | -17 | -5 | -6 | 25
O=[N+]([O-])c1ccc(NN=Cc2cccc3ccccc23)nc1 | · | 123* | · | -6 | ·
CC[n+]1c(C)sc2c3ccsc3ccc21 | 5 | -1 | 2 | -3 | 51*
C[C@@H]1C=CC(=O)O[C@@H]1c1ccc(C(F)(F)F)cc1 | -3 | · | 92* | · | 25
O=C1NN(c2cccc(Br)c2)C(=O)/C1=C\c1ccc(N2CCOCC2)cc1 | 1 | 4 | 5 | · | 53*
COc1cccc(C(=O)NC2CC3CCCC(C2)N3CC(=O)Nc2ccccc2)c1 (stereo not drawn) | 6 | -1 | -3 | -2 | -1
COc1ccc2cc3[n+](cc2c1O)CCc1cc2c(cc1-3)OCO2 | · | · | · | 101* | ·
Cc1cc(C)cc(NC(=S)N(Cc2ccc(Br)cc2)Cc2ccc(C(=O)O)cc2)c1 | 9 | 3 | -3 | 8 | 38
CSc1ccc(S(=O)(=O)NCC(=O)OCCOc2ccccc2)cc1[N+](=O)[O-] | · | 78* | -11 | -1 | ·
CC(C)c1ccc(/C=N/NC(=O)c2cc(-c3cccc([N+](=O)[O-])c3)n[nH]2)cc1 | 2 | -1 | -14 | 1 | -19
COc1ccc(CNS(=O)(=O)c2ccc(-c3cc(C)no3)cc2)cc1 | 0 | -7 | 1 | 12 | 60*
COc1cc(/C=C2\S/C(=N/S(=O)(=O)c3ccc(C)cc3)NC2=O)c([N+](=O)[O-])cc1OC | -3 | 7 | -7 | 29 | 9
Cc1cc(OCC(=O)NCc2ccncc2)c2c3c(c(=O)oc2c1)CCC3 | -5 | 22 | -6 | -12 | 6
CCOC(=O)Cn1c2ccc(OC)cc2c2nc3ccccc3nc21 | -4 | 276* | 3 | -2 | 43
CCOc1cc(/C=N/N=C2/NC(=O)C(CC(=O)O)S2)ccc1OCc1ccc(Cl)cc1Cl (stereo not drawn) | 4 | -2 | 10 | · | ·
COc1ccc(C2NC(=O)c3ccccc3O2)cc1OC (stereo not drawn) | -8 | 7 | -1 | -6 | 0
CC1(C(=O)NCc2ccc(C(F)(F)F)cc2)CCN1Cc1ccc(-c2ccccc2)o1 (stereo not drawn) | · | · | · | 18 | ·
CCOC(=O)Cn1cc(CN2CCS(=O)(=O)N(Cc3ccc(OC)cc3)C(C(=O)OC)C2)nn1 (stereo not drawn) | · | · | · | -6 | ·
Cc1ccc(/C=N/NC(=O)c2n[nH]c3c2CCCC3)cc1 | 3 | 10 | 60* | -13 | -2
CCCCOCCCNC(=O)C[C@H]1C[C@@]2(C(=O)OC)C(=C[C@H](C(C)(C)C)O[C@@H]2C)N(Cc2ccco2)C1=O | · | · | · | 11 | ·
O=C(Nc1cc(S(=O)(=O)N2CCCCC2)ccc1Cl)c1ccccc1NS(=O)(=O)c1ccc(F)cc1 | 8 | 5 | 51* | 14 | 4
O=S(=O)(c1ccc(Cl)cc1)c1snnc1-c1ccccc1 | 2 | -7 | 96* | 5 | 8
N#C/C(=C\c1ccc([N+](=O)[O-])cc1)c1nc(C2CC2)cs1 | 2 | 338* | 6 | -8 | -7
COc1ccc(C2C(C#N)=C(N)N(c3cccnc3)C3=C2C(=O)CCC3)cc1Cn1cc([N+](=O)[O-])cn1 (stereo not drawn) | 5 | 64* | -2 | 2 | -1
